# Sampled rows, rich in hits. Any-hit rate of the full collection: about 2.9%.
# SKOV3 invasion – inhibitors of ovarian cancer cell adhesion and invasion in omental model. SKOV3ip1-GFP adhesion/invasion on 3D omental model, fluorescence. Potency, µM (highest dose often 45.8 µM), inactives show top-dose activity change, negative = inhibition, usual class: inhibitors. actives 0.1% (n = 46,000);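 also: potency is read from the fitted curve at half-maximal effect; plate controls were DMSO wells for no effect and tomatine positive control wells for full effect; nearly all actives have a fitted effect of over 65% in size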
#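 Primary human omental fibroblast/mesothelial 3D culture pre-formed 48 h. SKOV3ip1-GFP cells added with compounds (0.36-46 umol/L), incubated 2 h RT/16 h 37 C, fixed; GFP cells quantified at 488/509 nm.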
# GALC G270D up – raises human GALC G270D mutant activity in cells; Potency, µM (titrated, usually from 57.5 µM), actives largely listed as activators; actives 0.1% (n = 45,000); 145M-Twi-hGALC-G270D cells (Twitcher mouse brain line with human GALC G270D), HMU-beta-Gal fluorescence, 48 h; P54803; also: potency is read from the fitted curve at half-maximal effect; 0% is about no effect; nearly all actives have a fitted effect of over 65% in size
#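 Fluorogenic HMU-b-Gal hydrolysis (0.1 mM final, pH 5.2 citrate-phosphate with 1 mg/mL sodium taurocholate; carbonate stop buffer) measures mutant GALC activity after compound treatment of live 145M-Twi Twitcher brain cells stably carrying human GALC-G270D, with wild-type GALC line alongside; activation sought.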
# GPR32 ag – activates human resolvin D1 receptor GPR32. CHO-K1 GPR32 beta-arrestin PathHunter luminescence, 90 min; zero percent set by DMSO-only wells. activation, % at 76.9 µM. actives 2.5% (n = 48,000). AID 1346428;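 active = activation of at least 60% and not above a set upper limit, about 1 call in 100 departs from these limits; inconclusive = activation of 40% to 60%, or above that upper limit; inactive = activation under 40%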; also: 0% is about no effect
#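 Engineered CHO-K1 line co-expressing GPR32-ProLink and EA-beta-arrestin. Compound treatment lasted 90 min at 37 °C. Luminescence was recorded after 1 h with substrate at ambient temperature, relative to DMSO basal wells.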
# FH mod – Identification of activators of human fumarate hydratase by quantitative high-throughput screening; Fumarate hydratase, mitochondrial (Homo sapiens), P07954; FH coupled MDH/diaphorase resazurin fluorescence, 15 min; actives 0.22% (n = 54,000); Potency, µM (top dose mostly 79.9 µM), inactives show top-dose activity change, negative = inhibition, hits mostly inhibitors; also: potency is read from the fitted curve at half-maximal effect; % is scaled to controls: 0 for no effect and ±100 for the full control effect; the screen sought activators but most active calls are inhibition curves; nearly all actives have a fitted effect of over 45% in size
# Target sequence (P07954 whole entry, looked up): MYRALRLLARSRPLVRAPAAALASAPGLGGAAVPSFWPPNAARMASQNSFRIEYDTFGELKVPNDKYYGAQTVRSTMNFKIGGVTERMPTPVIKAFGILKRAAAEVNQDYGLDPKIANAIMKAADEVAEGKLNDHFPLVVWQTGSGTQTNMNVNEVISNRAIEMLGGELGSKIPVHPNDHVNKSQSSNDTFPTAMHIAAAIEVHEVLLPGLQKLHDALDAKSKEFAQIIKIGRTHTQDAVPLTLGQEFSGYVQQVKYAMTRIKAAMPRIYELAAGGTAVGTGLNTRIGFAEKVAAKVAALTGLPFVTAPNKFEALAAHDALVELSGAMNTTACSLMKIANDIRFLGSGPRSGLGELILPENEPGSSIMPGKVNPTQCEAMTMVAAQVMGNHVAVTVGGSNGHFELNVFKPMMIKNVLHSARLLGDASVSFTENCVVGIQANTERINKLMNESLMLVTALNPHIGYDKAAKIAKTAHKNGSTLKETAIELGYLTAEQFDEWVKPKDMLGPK
# An asterisk follows results filed as active; i = inactive; ? = inconclusive; nt = not tested or not shown; ! = not active in a repeat; [ ] = another dose, or the depositor's remark. Unless noted, calls follow the shape of the dose curve; as a rule, active = well fitted curve in the direction sought with a large enough effect; inconclusive = small, poorly fitted or top-dose-only effect, or another doubt; inactive = no such curve, though single readings can be large; an effect the other way counts as inactive or inconclusive.
SMILES,SKOV3 invasion,GALC G270D up,GPR32 ag,FH mod
COc1ccc(Nc2c3c(nc4nncn24)CCC3)cc1OC,i,i,93.3*,2.0%
COc1ccc(OCc2nc(-c3ccc(-n4cccc4)cc3)no2)cc1,-8.6%,i,117.2*,-8.1%
CCCN(CCC)CC(O)Cn1cc(/C=C/C(=O)c2ccc(OCC)cc2)c2ccccc21 (configuration not stated),-19.0%,35.5µM*,?,-10.4%
COc1ccc(Oc2cc(C)c(-c3csc(NC(=O)c4ccncc4)n3)c(C)c2)cc1,nt,nt,nt,-16.5%
CC(C)c1ccc2oc3nc(N)c(C(=O)O)cc3c(=O)c2c1,7.9%,i,104.1*,-10.3%[53.3 µM]
COc1ccc(N2CCN(CC(O)COc3ccc(C)cc3C)CC2)cc1 (configuration not stated),10.9%,i,66.6*,-22.7%
COC(=O)c1ccc(NC(=O)CN2C(=O)c3cccc4cccc2c34)cc1,11.9%,i,4.5,-32.0%
Cc1cccc2nc(-c3cccnc3)c(Nc3ccc(C(C)C)cc3)n12,?,i,61.3*,-4.8%
Cc1noc(C)c1S(=O)(=O)Nc1ccc(C(=O)Nc2ccc(Br)cc2)cc1,i,i,95.4*,?
CC(C)OCCCn1c(SCC(N)=O)nc2c(sc3ccccc32)c1=O,-27.2%,i,115.0*,-5.9%
COc1cc2nc(N3CCC(N4CCCCC4)CC3)nc(NC3CCCCCC3)c2cc1OC,nt,nt,nt,-3.4%
CC1=C2C(=O)C=C(CO)C2C2OC(=O)C(CS(=O)(=O)O)C2C(OC(=O)Cc2ccc(O)cc2)C1 (configuration not stated),nt,nt,nt,-9.1%[53.3 µM]
Cn1c(=O)n(-c2ccc(C(C)(C)C#N)cc2)c2c3cc(C#Cc4cccnc4)ccc3ncc21,nt,nt,nt,5.9%[53.3 µM]
C/C=C(\C)C(=O)O[C@H]1C[C@](C)(O)[C@H]2CC=C(C)[C@H]2[C@@H]2OC(=O)[C@H](C)[C@H]21,nt,nt,nt,-1.9%[53.3 µM]
COc1cccc(-c2nn3c(=O)cc(CN4CCN(C(=O)/C=C/c5ccccc5)CC4)nc3s2)c1,i,i,46.4,6.6%
O=C(Cn1nc(N2CCN(c3ccccc3)CC2)ccc1=O)NCc1cccc(Cl)c1,-1.5%,i,120.5*,-1.2%
C[C@H]1O[C@@H](O[C@H]2CC[C@@]3(C)C(CC[C@]4(C)C3CC=C3C5CC(C)(C)CC[C@]5(C(=O)O)CC[C@]34C(=O)O)C2(C)C)[C@H](O)[C@@H](O)[C@@H]1O (some centres not stated),nt,nt,nt,-1.7%[20.6 µM]
CC(=O)c1cc(-c2ccc(F)cc2)n(CCC(=O)NCc2ccccc2C)c1C,-6.4%,nt,-9.7,nt
c1ccc(Cn2c(-c3ccc(OCC(C4CCNCC4)n4c(-c5ccccc5)nc5ccccc54)cc3)nc3ccccc32)cc1 (configuration not stated),nt,nt,nt,4.8%
O=C(NCC1(c2ccccc2)CCCC1)C(=O)Nc1cccc(C(F)(F)F)c1,-3.1%,i,-0.5,-15.3%
COc1c(Nc2ncc(Cl)c(N[C@H]3[C@H](C(N)=O)[C@@H]4C=C[C@@H]3C4)n2)ccc2c1CCC(N1CCOCC1)CC2 (some centres not stated),nt,nt,nt,-20.5%
CS(=O)(=O)NCC1CCC(Nc2nc3c(s2)CCSc2ccccc2-3)CC1 (configuration not stated),nt,nt,nt,-8.1%
Cc1nn(Cc2ccc(Cl)cc2)c(C)c1NC(=O)c1noc2c1CCc1ccccc1-2,-1.0%,nt,107.2*,nt
CCN1C(=O)c2cccc3c(S(=O)(=O)Nc4ccc(O)c(C(=O)O)c4)ccc1c23,15.5%,i,-36.1,31.6µM*
CC(=O)c1ccc(NS(=O)(=O)c2cccc(S(=O)(=O)c3ccc(Cl)cc3)c2)cc1,3.9%,i,61.4*,-13.2%
SMILES,SKOV3 invasion,GALC G270D up,GPR32 ag,FH mod
CC1=C(CCC(C)O[C@@H]2O[C@H](CO)[C@@H](O)[C@H](O)[C@H]2O)C(C)(C)CC(O)C1 (some centres not stated),nt,nt,nt,4.4%[53.3 µM]
Cc1ccc(-c2nc(-c3cc4cccc(OCc5cccc(F)c5)c4oc3=O)no2)cc1,i,i,82.2*,-5.3%
O=C1OC2(c3ccccc31)c1cc(Br)c(O)c(Br)c1Oc1c2cc(Br)c(O)c1Br,nt,i,68.3*,?
C[C@@H]1O[C@@H](O[C@H]2[C@@H]3C=CO[C@@H](O[C@@H]4O[C@H](CO)[C@@H](O)[C@H](O)[C@H]4O)[C@@H]3[C@@]3(CO)O[C@@H]23)[C@H](O)[C@H](OC(=O)/C=C/c2ccc(O)c(O)c2)[C@H]1O,nt,nt,nt,-0.9%[20.6 µM]
Cc1ccc(Nc2c(-c3ccc(O)cc3)nc3cccc(C)n23)cc1,-26.6%,i,116.9*,-6.2%
CCOc1cccc(C(=O)Nc2ccc3oc(-c4cccnc4)nc3c2)c1,15.4%,i,106.6*,-5.0%
O=[N+]([O-])c1ccc(CNc2nc(NCc3cccc(C(F)(F)F)c3)nc3nc[nH]c23)cc1,nt,nt,nt,-15.2%
O=C(COc1ccccc1Cl)Nc1ccc2oc(-c3ccccc3F)nc2c1,i,i,-7.6,-0.4%
COc1ccc(C2=CC(c3ccccc3F)n3ncc(C(=O)Nc4ccc(C)cc4)c3N2)cc1 (configuration not stated),13.7%,i,-5.1,-30.6%
CC1CCCN(C(=O)c2cc3c(Cl)nc4ccccc4c3s2)C1 (configuration not stated),-1.2%,i,107.5*,-24.8%
Cc1ccc(NC(=O)c2ccc3snnc3c2)cc1Cl,i,i,95.1*,-2.0%
CCC(CC)C(=O)Nc1nnc(SCc2cc(=O)c3ccccc3[nH]2)s1,i,i,99.0*,1.0%
C=C(CC)C(=O)c1ccc(OCC(=O)O)c(Cl)c1Cl,nt,i,89.6*,-5.7%[53.3 µM]
COc1ccc(OC)c(NC(=O)Cn2cnc3ccc(S(=O)(=O)N4CCC(C)CC4)cc3c2=O)c1,i,i,-14.2,-14.9%
CN1CCCN(C(=O)c2cccc(-c3ccc(/C=C4\C(=O)Nc5ccc(Cl)cc54)o3)c2)CC1,nt,nt,nt,-28.7%
COc1ccc(N2CCN(CC(O)COc3ccc(C(C)(C)C)cc3)CC2)cc1 (configuration not stated),-8.3%,i,10.3,-4.9%

# Bioassay records (PubChem BioAssay)
